In all, about 5,500 compounds went through this assay and about 2,000 (36%) were called active. Not shown: some 18% with an inconclusive outcome. This is one part of the list. A number with no mark means an inactive call. Cut-off read from the data, not from the text of the source: active = normalized growth mostly below about 0.91 (no sharp cut-off); inconclusive = no clear call, values can overlap the other calls; inactive = mostly above about 0.92.
Assay: chemical genetic growth profiling, strain panel (AID 1159580);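 note: tested at 20 µM; growth read once vehicle control cultures reached saturation at 30 °C; 1 = growth at the plate median or of vehicle wells; lower values mean less growth of the strain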
Details: growth OD

**Q.** What does the source list for `CC(CN(C)C)CN1c2ccccc2Sc2ccccc21` (configuration not stated)?
**A.** normalized growth (S. cerevisiae deletion strains, locus YJR075W, strain HOC1, active compounds read low): 0.986; normalized growth (S. cerevisiae deletion strains, locus YKL009W, strain mrt4, active compounds read low): 0.99; normalized growth (S. cerevisiae deletion strains, locus YKL068W, active compounds read low): 0.981; normalized growth (S. cerevisiae deletion strains, locus YKL085W, strain MDH1 (second series), active compounds read low): 1.01; normalized growth (S. cerevisiae deletion strains, locus YKL085W, strain MDH1, active compounds read low): 1.01; normalized growth (S. cerevisiae deletion strains, locus YKL160W, strain elf1, active compounds read low): 1.01; normalized growth (S. cerevisiae deletion strains, locus YKL190W, strain CNB1, active compounds read low): 0.999; normalized growth (S. cerevisiae deletion strains, locus YKR001C, strain vps1, active compounds read low): 0.991; normalized growth (S. cerevisiae deletion strains, locus YKR026C, strain gcn3, active compounds read low): 1.02; normalized growth (S. cerevisiae deletion strains, locus YKR091W, strain srl3, active compounds read low): 1.02; normalized growth (S. cerevisiae deletion strains, locus YLL001W, strain dnm1, active compounds read low): 1.02; normalized growth (S. cerevisiae deletion strains, locus YLL026W, active compounds read low): 1.02; normalized growth (S. cerevisiae deletion strains, locus YLL041C, strain sdh2, active compounds read low): 1.01; normalized growth (S. cerevisiae deletion strains, locus YLR027C, strain aat2, active compounds read low): 1.02; normalized growth (S. cerevisiae deletion strains, locus YLR039C, strain RIC1, active compounds read low): 1.34 [resistant] (active); normalized growth (S. cerevisiae deletion strains, locus YLR058C, strain SHM2, active compounds read low): 0.985; normalized growth (S. cerevisiae deletion strains, locus YLR102C, strain apc9, active compounds read low): 0.993; normalized growth (S. cerevisiae deletion strains, locus YLR113W, strain HOG1, active compounds read low): 0.988; normalized growth (S. cerevisiae deletion strains, locus YLR221C, strain rsa3, active compounds read low): 1.02; normalized growth (S. cerevisiae deletion strains, locus YLR258W, strain gsy2, active compounds read low): 1.02; normalized growth (S. cerevisiae deletion strains, locus YLR262C, strain YPT6 (second series), active compounds read low): 1.1; normalized growth (S. cerevisiae deletion strains, locus YLR262C, strain YPT6, active compounds read low): 1.44 [resistant] (active); normalized growth (S. cerevisiae deletion strains, locus YLR268W, strain sec22, active compounds read low): 0.918; normalized growth (S. cerevisiae deletion strains, locus YLR320W, strain mms22, active compounds read low): 1.01; normalized growth (S. cerevisiae deletion strains, locus YLR330W, strain CHS5, active compounds read low): 0.999; normalized growth (S. cerevisiae deletion strains, locus YLR342W, strain FKS1 (second series), active compounds read low): 0.888; normalized growth (S. cerevisiae deletion strains, locus YLR342W, strain FKS1, active compounds read low): 1.03; normalized growth (S. cerevisiae deletion strains, locus YLR357W, strain rsc2, active compounds read low): 1.04; normalized growth (S. cerevisiae deletion strains, locus YLR370C, strain arc18, active compounds read low): 1.02; normalized growth (S. cerevisiae deletion strains, locus YLR371W, strain rom2, active compounds read low): 0.994; normalized growth (S. cerevisiae deletion strains, locus YLR384C, strain iki3, active compounds read low): 1.02; normalized growth (S. cerevisiae deletion strains, locus YLR418C, strain cdc73, active compounds read low): 0.874; normalized growth (S. cerevisiae deletion strains, locus YML016C, strain PPZ1, active compounds read low): 0.992; normalized growth (S. cerevisiae deletion strains, locus YML032C, strain rad52, active compounds read low): 0.968; normalized growth (S. cerevisiae deletion strains, locus YML120C, strain ndi1, active compounds read low): 0.998; normalized growth (S. cerevisiae deletion strains, locus YML124C, strain tub3, active compounds read low): 0.995; normalized growth (S. cerevisiae deletion strains, locus YMR058W, strain fet3, active compounds read low): 1.01; normalized growth (S. cerevisiae deletion strains, locus YMR078C, strain ctf18, active compounds read low): 0.985; normalized growth (S. cerevisiae deletion strains, locus YMR125W, strain sto1, active compounds read low): 1.02; normalized growth (S. cerevisiae deletion strains, locus YMR129W, active compounds read low): 1.02; normalized growth (S. cerevisiae deletion strains, locus YMR205C, strain PFK2, active compounds read low): 1.03; normalized growth (S. cerevisiae deletion strains, locus YMR223W, strain ubp8, active compounds read low): 0.98; normalized growth (S. cerevisiae deletion strains, locus YMR231W, strain pep5, active compounds read low): 1.03; normalized growth (S. cerevisiae deletion strains, locus YMR263W, strain SAP30, active compounds read low): 0.978; normalized growth (S. cerevisiae deletion strains, locus YMR307W, strain GAS1, active compounds read low): 1.03; normalized growth (S. cerevisiae deletion strains, locus YNL067W, strain RPL9B, active compounds read low): 0.967; normalized growth (S. cerevisiae deletion strains, locus YNL071W, strain lat1, active compounds read low): 1.02; normalized growth (S. cerevisiae deletion strains, locus YNL128W, strain TEP1, active compounds read low): 0.988; normalized growth (S. cerevisiae deletion strains, locus YNL153C, strain GIM3, active compounds read low): 0.953; normalized growth (S. cerevisiae deletion strains, locus YNL183C, strain NPR1, active compounds read low): 0.948; normalized growth (S. cerevisiae deletion strains, locus YNL209W, strain ssb2, active compounds read low): 1.02; normalized growth (S. cerevisiae deletion strains, locus YNL233W, strain BNI4, active compounds read low): 0.969; normalized growth (S. cerevisiae deletion strains, locus YNL248C, strain rpa49, active compounds read low): 1.02; normalized growth (S. cerevisiae deletion strains, locus YNL250W, strain rad50, active compounds read low): 0.985; normalized growth (S. cerevisiae deletion strains, locus YNL271C, strain bni1, active compounds read low): 0.992; normalized growth (S. cerevisiae deletion strains, locus YNL298W, strain CLA4, active compounds read low): 0.991; normalized growth (S. cerevisiae deletion strains, locus YNL307C, strain MCK1, active compounds read low): 0.974; normalized growth (S. cerevisiae deletion strains, locus YNL322C, strain KRE1 (second series), active compounds read low): 1.04; normalized growth (S. cerevisiae deletion strains, locus YNL322C, strain KRE1, active compounds read low): 0.998; normalized growth (S. cerevisiae deletion strains, locus YNR049C, strain mso1, active compounds read low): 1.04; normalized growth (S. cerevisiae deletion strains, locus YNR052C, strain pop2, active compounds read low): 0.974; normalized growth (S. cerevisiae deletion strains, locus YOL006C, strain TOP1, active compounds read low): 0.922; normalized growth (S. cerevisiae deletion strains, locus YOL012C, strain htz1): 0.837; normalized growth (S. cerevisiae deletion strains, locus YOL147C, strain pex11, active compounds read low): 0.996; normalized growth (S. cerevisiae deletion strains, locus YOR001W, strain rrp6, active compounds read low): 1.01; normalized growth (S. cerevisiae deletion strains, locus YOR061W, strain CKA2, active compounds read low): 0.996; normalized growth (S. cerevisiae deletion strains, locus YOR069W, strain VPS5, active compounds read low): 0.984; normalized growth (S. cerevisiae deletion strains, locus YOR070C, strain gyp1, active compounds read low): 1.02; normalized growth (S. cerevisiae deletion strains, locus YOR080W, strain dia2, active compounds read low): 1.02; normalized growth (S. cerevisiae deletion strains, locus YOR083W, strain WHI5, active compounds read low): 0.987; normalized growth (S. cerevisiae deletion strains, locus YOR106W, strain vam3, active compounds read low): 1.05; normalized growth (S. cerevisiae deletion strains, locus YOR136W, strain idh2, active compounds read low): 0.987; normalized growth (S. cerevisiae deletion strains, locus YOR144C, strain elg1, active compounds read low): 0.993; normalized growth (S. cerevisiae deletion strains, locus YOR184W, strain ser1, active compounds read low): 1.02; normalized growth (S. cerevisiae deletion strains, locus YOR231W, strain MKK1, active compounds read low): 0.997; normalized growth (S. cerevisiae deletion strains, locus YOR265W, strain rbl2, active compounds read low): 1.03; normalized growth (S. cerevisiae deletion strains, locus YOR270C, strain vph1, active compounds read low): 1.08; normalized growth (S. cerevisiae deletion strains, locus YOR290C, strain snf2, active compounds read low): 1.02; normalized growth (S. cerevisiae deletion strains, locus YOR316C, strain cot1, active compounds read low): 0.992; normalized growth (S. cerevisiae deletion strains, locus YPL051W, strain arl3, active compounds read low): 0.996; normalized growth (S. cerevisiae deletion strains, locus YPL055C, strain LGE1, active compounds read low): 0.992; normalized growth (S. cerevisiae deletion strains, locus YPL078C, strain atp4, active compounds read low): 1.01; normalized growth (S. cerevisiae deletion strains, locus YPL106C, strain sse1, active compounds read low): 1.03; normalized growth (S. cerevisiae deletion strains, locus YPL240C, strain hsp82, active compounds read low): 0.997; normalized growth (S. cerevisiae deletion strains, locus YPL241C, strain CIN2, active compounds read low): 0.999; normalized growth (S. cerevisiae deletion strains, locus YPL256C, strain CLN2, active compounds read low): 0.99; normalized growth (S. cerevisiae deletion strains, locus YPR119W, strain clb2, active compounds read low): 0.997; normalized growth (S. cerevisiae deletion strains, locus YPR141C, strain kar3, active compounds read low): 0.983; normalized growth (S. cerevisiae deletion strains, locus YPR163C, strain tif3, active compounds read low): 0.966; normalized growth (S. cerevisiae deletion strains, locus YPR167C, strain met16, active compounds read low): 0.99; normalized growth (S. cerevisiae deletion strains, strain wtn01, active compounds read low): 0.968; normalized growth (S. cerevisiae strains, strain wild type, active compounds read low): 0.992

Reference: PubChem BioAssay AID1159580 (chemical genetic matrix, 2015)
